Experimental data from PubChem BioAssay (Tox21).
Inconclusive results are not listed. Values without a mark were called inactive. Activity calls are given as the source filed them. Calls come from the whole dose curve.

Assay: qHTS assay for small molecule agonists of the p53 signaling pathway - cell viability (AID 651633);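 note: p53RE-bla HCT reporter cells with a stable beta-lactamase p53 reporter; nearly all actives have a fitted effect of over 30% in size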
Conditions: p53RE-bla HCT-116 viability, ATP luminescence, 16 h; series mostly up to 83.3 µM; activity change, negative = cytotoxicity: at the top concentration
Description: National Center for Advancing Translational Sciences [NCATS]
NIH Chemical Genomics Center [NCGC]
U.S. Environmental Protection Agency [EPA]
National Institutes of Environmental Health Sciences [NIEHS]
National Toxicology Program [NTP]
U.S. Food and Drug Administration [FDA]
p53, a tumor suppressor protein, is activated following cellular insult, including DNA damage and other cellular stresses. The activation of p53 regulates cell fate by inducing DNA repair, cell cycle arrest, apoptosis, or cellular senescence. The activation of p53, therefore, is a good indicator of DNA damage and other cellular stresses. […] The activation of the reporter gene under culture conditions can be detected by fluorescence intensity. This cell line was used to screen the Tox21 compound library in a 1536-well plate format and to identify agonists that activate the p53 signaling pathway.
Tox21 Assay Protocol Summary:
The p53RE-bla cells were dispensed at 4,000 cells/5 ul/well in 1536-well black wall/clear bottom plates using a Multidrop dispenser. After the assay plates were incubated at a 37 C/5% CO2 incubator for 5 hours, 23 nL of compounds dissolved in DMSO, positive controls or DMSO only was transferred to the assay plate by a pin tool. The plates were incubated at 37 C for 16 hours. After 1 uL of LiveBLAzerTM B/G FRET substrate was added using a Flying Reagent Dispenser, the plates were incubated at room temperature for 2 hours, and fluorescence intensity was measured by an Envision plate reader.
For cell viability readout that measures cytotoxicity, 4 ul/well of CellTiter-Glo reagent was added into the assay plates using a Flying Reagent Dispenser. After 30 min incubation at room temperature, the luminescence intensity in the plates was measured using a ViewLux plate reader.
% is set by controls: 0 for no effect and ±100 for the full control effect.

Structure (SMILES)	outcome	activity change, negative = cytotoxicity
O=S(O)CO	inactive	
CCN(CC)CCNC(=O)c1cc(S(C)(=O)=O)ccc1OC		-18.3% [at 39.1 µM]
CC(C)c1cc2c(cc1S(=O)(=O)O)[C@@]1(C)CCC[C@@](C)(C(=O)O)[C@@H]1CC2		3.83%
CC/C=C\CCOC(C)=O		12.2%
C1OCOCO1		-5.6% [at 95.3 µM]
C[C@](N)(Cc1ccc(O)cc1)C(=O)O		13.1%
CC(C)(c1ccc(O)cc1)c1ccc(O)cc1		9.27%
N=C(N)c1ccc(OCCCOc2ccc(C(=N)N)cc2)cc1		-16.5%
N[C@@H](C(=O)N[C@@H]1C(=O)N2C(C(=O)O)=C(Cl)CS[C@H]12)c1ccccc1		-4.71%
OC[C@]1(O)OC[C@@H](O)[C@H](O)[C@@H]1O	inactive	
NCCc1cnc[nH]1		17.4%
O=c1[nH]c(=O)n([C@H]2C[C@H](O)[C@@H](CO)O2)cc1I		11.9% [at 39.1 µM]
CCOC(=O)CCC(C)=O		21.7%
CCN(CC)CCOCCOC(=O)C1(c2ccccc2)CCCC1		-16.2%
C[C@@H]1CCN(C(=O)[C@H](CCCN=C(N)N)NS(=O)(=O)c2cccc3c2NC[C@H](C)C3)[C@@H](C(=O)O)C1		-9.66%
CC(C)OC(=O)c1ccccc1		6.01% [at 95.3 µM]
NC(=O)Nc1ccccc1		8.17%
CCCCCSCCCCC		14.7%
c1ccc(CC2=NCCN2)cc1		10.2% [at 39.1 µM]
N=c1nc(N2CCCCC2)cc(N)n1O		10.5%

Structure (SMILES)	outcome	activity change, negative = cytotoxicity
C[N+](C)(C)CC(O)CC(=O)[O-] (stereo not given)		17.1%
O=Cc1cccc([N+](=O)[O-])c1		19.4%
COc1ccc2c(c1)c(CC(=O)OCC(=O)O)c(C)n2C(=O)c1ccc(Cl)cc1		6.06%
CCN1CCC[C@H]1CNC(=O)c1c(O)c(Cl)cc(Cl)c1OC		22.1%
OCCCC1CCCCC1		-12.3%
CC(C)CCCC(C)N (stereo not given)		-9.54%
COCCc1ccc(OCC(O)CNC(C)C)cc1 (stereo not given)	inactive	
COC(=O)[C@@H](N)Cc1ccc(O)c(O)c1		4.88%
CC(C)(C)c1ccc(O)c(O)c1		-14.7% [at 95.3 µM]
COc1c(N2C[C@@H]3CCCN[C@@H]3C2)c(F)cc2c(=O)c(C(=O)O)cn(C3CC3)c12	inactive	
CCOC(=O)c1cccc(N)c1		-13.1%
COc1nc(N)nc2c1ncn2[C@@H]1O[C@H](CO)[C@@H](O)[C@@H]1O		9.98%
COC(=O)CC(C)=O		8.33%
C/C=C(\C)C#N		13.8%
CCCCCCCCCCCCCCCCC		7.19%
CCN1CCC[C@H]1CNC(=O)c1cc(S(N)(=O)=O)ccc1OC		12.9%
C=C(C)C(=O)OCCCCCCCC(C)C		-3.31% [at 95.3 µM]
CN1CC(=O)NC1=N		-8.8%
CC(=O)OCC(=O)[C@@]1(O)CCC2C3CCC4=CC(=O)CC[C@]4(C)C3[C@@H](O)C[C@@]21C (stereo not given in full)		13.3%
Cc1cccn2c(=O)c(-c3nnn[nH]3)cnc12		-14%
